Structures are written as SMILES. Screen size: about 340,000 compounds; about 1,700 (0.5%) were called active. This excerpt belongs to a sample that is enriched for actives. Unmarked numbers belong to inactive results. Rule as the data show it: active = inhibition above about 40%; inactive = the rest.

Sequence of Cysteine protease ATG4B (Homo sapiens) (Q9Y4P1 whole entry, looked up): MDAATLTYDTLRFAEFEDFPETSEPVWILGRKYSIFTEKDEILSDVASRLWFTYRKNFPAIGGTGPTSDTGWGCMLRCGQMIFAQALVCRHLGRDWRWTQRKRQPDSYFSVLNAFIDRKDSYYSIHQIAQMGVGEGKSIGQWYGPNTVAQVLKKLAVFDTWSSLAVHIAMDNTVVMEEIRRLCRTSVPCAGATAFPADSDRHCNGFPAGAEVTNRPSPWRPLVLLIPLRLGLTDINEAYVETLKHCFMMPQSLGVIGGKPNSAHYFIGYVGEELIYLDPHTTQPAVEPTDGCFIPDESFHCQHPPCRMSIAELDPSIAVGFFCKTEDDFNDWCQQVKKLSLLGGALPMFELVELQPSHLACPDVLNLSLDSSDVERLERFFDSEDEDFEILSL

This experiment concerns the target Cysteine protease ATG4B (Homo sapiens) (UniProt Q9Y4P1). As to the kind of experiment: ATG4B protease inhibitors, primary screen, biochemical, fluorescence, uHTS (AID 504462). The following applies: ATG4B cleavage of LC3-PLA2, NBD-HPC fluorescence, 1 h; at 8.33 µM; stronger effect = higher value.
For the molecule `CS(=O)(=O)N(Cc1ccccc1Cl)c1ccc(C(=O)NCc2cccnc2)cc1`, the inhibition (usually the change of the read-out against control, counted positive when it falls) was -9.46%.

As to `CCCC1=Nc2cc(C(=O)NCCN3CCCC3)ccc2Sc2ccccc21`, the inhibition is 3.01%.

As to `Nc1nc(SCC(=O)NCCN2CCOCC2)nc2sc3c(c12)CCC3`, the inhibition is -9.91%.

For the molecule `Cc1ccc(C(=O)OC2=CC(=O)CC(C)(C)C2)cc1`, the inhibition is -11.7%.

`CCOC(=O)c1c(C)[nH]c2c1-c1ccccc1C(=O)C2=O`: the inhibition is 47% (active).

Take `CCCCCCCC1(C)NC(=O)N(CC(=O)Nc2cc(C)on2)C1=O` (stereo unspecified): the inhibition is -10.1%.

As to `COc1cccc(NC(=O)C/C(C)=N/NC(=O)C2CCCCC2)c1`, the inhibition is 1.29%.

As to `CCS(=O)(=O)C1=NSC2=NC(=O)/C(=C\c3ccc(OS(=O)(=O)c4ccccc4)cc3)C(=N)N21`, the inhibition is 43.1% (active).

For the molecule `CS(=O)(=O)Nc1ccc(C(=O)N2CCCC2)cc1`, the inhibition is -2.74%.

As for `CC(C)(C)c1ccc(Oc2ccc(N)cc2)cc1`, the inhibition is 7.75%.

Consider `CN(c1ccc(OCC(=O)NC2=NCCS2)cc1)S(=O)(=O)c1ccc(F)cc1`, for which the inhibition is -9.32%.

In the case of `CC(C)c1ccc2c(c1)c(SC(C)(C)C)c(CC(C)(C)C(=O)O)n2Cc1ccc(Cl)cc1`, the inhibition is 56.2% (active).

Turning to `Cc1ccc(CSc2nc(-c3ccccc3)c(C#N)c(=O)[nH]2)cc1`, the inhibition is 49.2% (active).

In the case of `CCn1nnc(NC(=O)c2cc(Cl)c(OC)c(Cl)c2)n1`, the inhibition is -1.88%.

Take `Nc1c(Cl)cc(S(N)(=O)=O)cc1S(N)(=O)=O`: the inhibition was 3.68%.

Turning to `CCc1ccc2c(c1)C1(NN=C(c3ccccc3)S1)C(=O)N2` (stereo unspecified), the inhibition is 12.8%.

In the case of `S=C(NCCc1ccccc1)NCc1ccccc1Cl`, the inhibition is 48.6% (active).

Turning to `CC(=O)c1c(C)[nH]c(C(=O)NCCCN2CCCC2)c1C`, the inhibition is -3.1%.

`Cc1ccc(S(=O)(=O)N(C)CC(=O)NCC(c2ccc(F)cc2)N2CCOCC2)cc1` (stereo unspecified): the inhibition is -5.42%.

Take `O=S1(=O)CCC(NC(=S)SCc2ccccc2Br)C1` (stereo unspecified): the inhibition is -4.75%.

Turning to `Cc1cccc(OC(=O)c2sc3ncn(C)c(=O)c3c2C)c1`, the inhibition is -3.95%.

`Cc1cc([N+](=O)[O-])nn1CCCC(=O)Nc1cccnc1Cl`: the inhibition is -6.6%.

In the case of `Cc1sc2nc(CC(N)=O)[nH]c(=O)c2c1-c1ccccc1`, the inhibition was 5.21%.

On to `COc1ccc(CNC(=O)C2CCN(S(=O)(=O)c3ccc(SC)cc3)CC2)cc1`, for which the inhibition was -7.7%.

For `CC(=O)c1cnc(-c2ccccc2)s1`, the inhibition was -11.9%.

As to `CCOc1cccc(/C=N/N2C(=O)CSC2=S)c1O`, the inhibition was -2.71%.

Take `Cc1ccc(C)c2c1cc(C)c1nnc(SCC(=O)Nc3cccc(C(=O)O)c3)n12`: the inhibition was -4.22%.

For the molecule `COc1ccc(/C=N/NC(=O)C2CC2)c(OC)c1OC`, the inhibition is -2.43%.

Regarding `O=C(O)CCn1c(SCc2cc(=O)n3ccccc3n2)nc2ccsc2c1=O`, the inhibition was -6.86%.

Take `Cc1cccc(C2c3[nH]c4ccccc4c3CCN2C(=O)c2cc(-c3cccn3C)n[nH]2)n1` (stereo unspecified): the inhibition was 62.3% (active).

Turning to `CCC(C)c1ccc(NC(=S)NCc2ccccn2)cc1` (stereo unspecified), the inhibition is 2.58%.

Consider `O=C(CNC(=O)c1ccccc1)NCC(=O)OCc1ccc(Cl)cc1`, for which the inhibition was -3.69%.

For `Clc1ccccc1CSc1nnc(-c2ccco2)c(-c2ccco2)n1`, the inhibition is 54.2% (active).

As to `Cc1onc(C(=O)NCc2ccc(F)cc2)c1[N+](=O)[O-]`, the inhibition is 1.98%.

As to `O=C(COC(=O)c1cc(=O)[nH]c2ccccc12)Nc1nc(-c2cccc(Br)c2)cs1`, the inhibition was -32.4%.

Turning to `O=C(CSc1nnc(-c2cccs2)n1Cc1ccccc1)N1CCc2ccccc2C1`, the inhibition is 31.5%.

Values taken from PubChem BioAssay AID504462 (Sanford-Burnham Center for Chemical Genomics, 2011).
